# Molecular target: Focal adhesion kinase 1 (Homo sapiens) (UniProt Q05397)
# Experiment: small-molecule microarray binders of FAK, primary screen, biochemical, 635/667 nm fluorescence, BSA, DTT (AID 1130);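 note: composite of spot emission at 667 nm and signal to noise over triplicate slides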
# Conditions: PTK2 binding, 635 nm fluorescence, higher = more signal
# Chain of Focal adhesion kinase 1 (Homo sapiens) (Q05397 whole entry, looked up): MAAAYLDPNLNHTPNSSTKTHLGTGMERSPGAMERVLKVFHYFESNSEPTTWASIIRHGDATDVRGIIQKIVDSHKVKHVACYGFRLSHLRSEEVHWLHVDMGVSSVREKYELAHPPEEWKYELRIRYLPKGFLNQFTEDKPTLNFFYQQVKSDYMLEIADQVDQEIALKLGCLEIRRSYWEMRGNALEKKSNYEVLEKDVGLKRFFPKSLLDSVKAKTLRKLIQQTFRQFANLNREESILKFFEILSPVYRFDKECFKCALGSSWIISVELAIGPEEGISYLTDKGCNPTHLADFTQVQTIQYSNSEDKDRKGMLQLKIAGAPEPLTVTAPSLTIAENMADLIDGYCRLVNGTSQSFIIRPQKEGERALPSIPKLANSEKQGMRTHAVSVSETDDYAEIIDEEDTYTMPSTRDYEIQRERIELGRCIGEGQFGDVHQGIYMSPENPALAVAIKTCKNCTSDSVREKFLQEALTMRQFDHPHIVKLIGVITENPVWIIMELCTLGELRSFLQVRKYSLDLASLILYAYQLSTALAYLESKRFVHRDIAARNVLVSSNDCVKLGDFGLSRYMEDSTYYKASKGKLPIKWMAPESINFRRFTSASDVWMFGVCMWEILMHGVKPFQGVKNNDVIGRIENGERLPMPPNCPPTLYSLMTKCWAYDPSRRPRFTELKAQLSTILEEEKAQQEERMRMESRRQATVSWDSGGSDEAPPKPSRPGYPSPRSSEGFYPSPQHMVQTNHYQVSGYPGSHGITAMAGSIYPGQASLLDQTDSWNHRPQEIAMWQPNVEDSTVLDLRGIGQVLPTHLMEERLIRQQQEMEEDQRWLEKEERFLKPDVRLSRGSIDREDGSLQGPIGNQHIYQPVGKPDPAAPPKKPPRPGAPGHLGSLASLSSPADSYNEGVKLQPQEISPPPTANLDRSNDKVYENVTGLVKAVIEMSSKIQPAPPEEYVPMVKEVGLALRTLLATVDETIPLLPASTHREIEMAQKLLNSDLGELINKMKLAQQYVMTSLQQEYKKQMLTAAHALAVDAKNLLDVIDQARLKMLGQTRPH
row,Structure (SMILES),composite z-score
1,COC(=O)[C@H](CCSC)NC(=O)CC=C[C@@H](C)CO,0.0533
2,C[C@H]1CC[C@@H](C(=O)O)N[C@@H]1c1cccc(N2CCCC2=O)c1,-0.0555
3,C#CCCCON=C1C[C@@H](O)[C@@H](O)[C@@H]2[C@@H]3C(=O)N([C@@H](C)c4ccccc4)C(=O)[C@@H]3CC[C@@H]12,-0.0567
4,COC(=O)[C@H](C)NC(=O)CCC1CC(OC(=O)NCc2ccc3c(c2)OCO3)CC2(CCCC(COC(=O)NCc3ccccc3)O2)O1 (stereo not given in full),-0.0996
5,CCOC(=O)CCN1C(=O)[C@H]2[C@H]3[C@H](O)[C@H](O)CC(=NNC(=O)OCC)[C@H]3CC[C@H]2C1=O,0.276
6,CC(C)(C)N1C(=O)[C@H]2[C@@H]3C(=CC[C@H]2C1=O)C(=O)[C@H]1O[C@H]1[C@H]3O,-0.339
7,O=C1[C@H]2[C@H]3[C@H](O)[C@H](O)CC(=NO[C@@H]4O[C@H](CO)[C@@H](O)[C@H](O)[C@H]4O)[C@@H]3CC[C@H]2C(=O)N1C1CCCCC1,-0.0408
8,COc1ccc(COC(=O)NN=C2C[C@@H](O)[C@@H](O)[C@@H]3[C@@H]4C(=O)N([C@@H](C)c5ccccc5)C(=O)[C@@H]4CC[C@@H]23)cc1,-0.313
9,COc1ccc(COC(=O)NN=C2C[C@@H](O)[C@@H](O)[C@@H]3[C@@H]4C(=O)N(Cc5ccccc5)C(=O)[C@@H]4CC[C@@H]23)cc1,0.0398
10,CC(C)[C@@H](OCc1ccccc1)[C@H](C)C=NO[C@@H](C)c1cn([C@H](CO)Cc2ccccc2)nn1,-0.0232
11,CCOC(=O)[C@H](Cc1ccccc1)NC(=O)CCC1CC(OC(=O)NCc2ccc3c(c2)OCO3)CC2(CCCC(COC(=O)NCCOc3ccccc3)O2)O1 (stereo not given in full),-0.0176
12,COC(=O)[C@H](C)NC(=O)CCC1CC(OC(=O)NCc2ccc3c(c2)OCO3)CC2(CCCC(COC(=O)NCCCN3CCCC3=O)O2)O1 (stereo not given in full),0.174
13,O=C(NN=C1C[C@@H](O)[C@@H](O)[C@@H]2[C@@H]3C(=O)N(Cc4ccc5c(c4)OCO5)C(=O)[C@@H]3CC[C@@H]12)OCc1ccccc1,0.28
14,CCN1C(=O)[C@H]2[C@H]3[C@H](O)[C@H](O)CC(=NOCC[C@@H]4C=C[C@H](OC(C)=O)[C@@H](COC(C)=O)O4)[C@@H]3CC[C@H]2C1=O,0.39
15,COC(=O)[C@H](C)NC(=O)CCC1CC(OC(=O)NCc2ccc3c(c2)OCO3)CC2(CCCC(COC(=O)NCCC(C)C)O2)O1 (stereo not given in full),0.73
16,CO[C@H]1COC(=O)CC=C[C@H](C)[C@H](OC)COC(=O)[C@@H](C)NC(=O)CC=C[C@@H]1C,0.764
17,O=C1C=C[C@@H](O)[C@@H]2[C@@H]3C(=O)N(Cc4ccccc4)C(=O)[C@@H]3CC[C@@H]12,0.168
18,CCOC(=O)[C@H](Cc1ccccc1)NC(=O)CCC1CC(OC(=O)NCc2ccc3c(c2)OCO3)CC2(CCCC(COC(=O)NCCc3ccc(Cl)cc3)O2)O1 (stereo not given in full),0.762
19,COc1ccc(-c2cnnc(CCCn3ccnc3-c3ccccc3)n2)cc1,0.107
20,CCOC(=O)NN=C1C[C@@H](O)[C@@H](O)[C@@H]2[C@@H]3C(=O)N(c4ccc(F)cc4F)C(=O)[C@@H]3CC[C@H]12,-0.0292
21,C#CCCCON=C1C[C@@H](O)[C@@H](O)[C@@H]2[C@@H]3C(=O)N(CC)C(=O)[C@@H]3CC[C@H]12,-0.442
22,C[C@H]1CC[C@@H](C(=O)O)N[C@@H]1c1ccc(C#Cc2ccccc2)cc1,0.454
23,COC(=O)[C@H](C)NC(=O)CCC1CC(OC(=O)NCc2cccc3ccccc23)CC2(CCCC(COC(=O)NCc3ccccc3)O2)O1 (stereo not given in full),0.388
24,CC(=O)OC[C@H]1O[C@H](CC=NOC[C@@H](O)[C@H]2O[C@@H]3OC(C)(C)O[C@@H]3[C@H]2O)C=C[C@@H]1OC(C)=O,0.15

# System: Fibrinogen (Alexa647-labelled)
# Experiment: fibrinogen binders on compound microarrays, profiling panel, artefact control for SMM control-protein annotation, biochemical, small-molecule microarray, 635/667 nm fluorescence (AID 1131);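 note: z-score merges 667 nm fluorescence with per-spot signal-to-noise over triplicate slides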
# Conditions: fibrinogen-A647 binding fluorescence, higher = more signal
row,Structure (SMILES),composite z-score
1,COCC#Cc1ccc([C@@H]2N[C@H](C(=O)O)CC[C@H]2C)cc1,-0.426
2,C#CCCCON=C1[C@H]2CCn3c(=O)n([C@@H](CC)c4ccccc4)c(=O)n3[C@H]2[C@H](O)[C@@H]2O[C@H]12,-0.509
3,O=C1CCCC=C1C(O)C1CCCCC1 (stereo not given),-0.206
4,C[C@@H](c1ccccc1)N1C(=O)[C@H]2[C@H]3[C@H](O)[C@H](O)CC(=NOC[C@@H](O)COCc4ccco4)[C@H]3CC[C@H]2C1=O,0.658
5,CCOC(=O)[C@H](CC(C)C)NC(=O)CCC1CC(OC(=O)NCCc2ccc(F)cc2)CC2(CCCC(COC(=O)NCc3cccc4ccccc34)O2)O1 (stereo not given in full),0.279
6,COC(=O)[C@H](C)NC(=O)CCC1CC(OC(=O)NCCc2ccc(F)cc2)CC2(CCCC(COC(=O)NCCc3ccccc3OC)O2)O1 (stereo not given in full),0.733
7,CCOC(=O)CCN1C(=O)[C@H]2[C@H]3[C@H](O)[C@H](O)CC(=NOCC(C)C)[C@@H]3CC[C@H]2C1=O,-0.586
8,CC[C@@H](c1ccccc1)n1c(=O)n2n(c1=O)[C@H]1[C@H](O)[C@@H]3O[C@@H]3C(=NOCc3ccccc3)[C@H]1CC2,0.931
9,COc1ccc(O[C@H]2C=C[C@@H](c3ccccc3)O[C@@H]2CON=C(C)CCN2CCCc3nc(C)c(C)cc32)cc1,0.328
10,COC(OC)[C@@H](C)[C@H](OC)[C@@H](C)[C@H](OC)c1ccccc1,-0.353
11,CC(CCN1CCc2nc(-c3ccccc3)c(-c3ccccc3)cc2C1)=NO[C@@H](C)c1cc(-c2c(C)cc(C)cc2C)no1,0.496
12,CO[C@H]1COC(=O)CCC[C@H](C)[C@H](OC)COC(=O)CC=C[C@@H]1C,-1.52
13,COC(=O)[C@H](CCSC)NC(=O)CC=C[C@@H](C)CO,-0.922
14,C[C@H]1CC[C@@H](C(=O)O)N[C@@H]1c1cccc(N2CCCC2=O)c1,0.25
15,C#CCCCON=C1C[C@@H](O)[C@@H](O)[C@@H]2[C@@H]3C(=O)N([C@@H](C)c4ccccc4)C(=O)[C@@H]3CC[C@@H]12,-0.181
16,COC(=O)[C@H](C)NC(=O)CCC1CC(OC(=O)NCc2ccc3c(c2)OCO3)CC2(CCCC(COC(=O)NCc3ccccc3)O2)O1 (stereo not given in full),0.332
17,CCOC(=O)CCN1C(=O)[C@H]2[C@H]3[C@H](O)[C@H](O)CC(=NNC(=O)OCC)[C@H]3CC[C@H]2C1=O,-1.05
18,CC(C)(C)N1C(=O)[C@H]2[C@@H]3C(=CC[C@H]2C1=O)C(=O)[C@H]1O[C@H]1[C@H]3O,-1.06

row,Structure (SMILES),composite z-score
1,O=C1[C@H]2[C@H]3[C@H](O)[C@H](O)CC(=NO[C@@H]4O[C@H](CO)[C@@H](O)[C@H](O)[C@H]4O)[C@@H]3CC[C@H]2C(=O)N1C1CCCCC1,0.384
2,COc1ccc(COC(=O)NN=C2C[C@@H](O)[C@@H](O)[C@@H]3[C@@H]4C(=O)N([C@@H](C)c5ccccc5)C(=O)[C@@H]4CC[C@@H]23)cc1,0.373
3,COc1ccc(COC(=O)NN=C2C[C@@H](O)[C@@H](O)[C@@H]3[C@@H]4C(=O)N(Cc5ccccc5)C(=O)[C@@H]4CC[C@@H]23)cc1,-0.113
4,CC(C)[C@@H](OCc1ccccc1)[C@H](C)C=NO[C@@H](C)c1cn([C@H](CO)Cc2ccccc2)nn1,-0.157
5,CCOC(=O)[C@H](Cc1ccccc1)NC(=O)CCC1CC(OC(=O)NCc2ccc3c(c2)OCO3)CC2(CCCC(COC(=O)NCCOc3ccccc3)O2)O1 (stereo not given in full),0.96
6,COC(=O)[C@H](C)NC(=O)CCC1CC(OC(=O)NCc2ccc3c(c2)OCO3)CC2(CCCC(COC(=O)NCCCN3CCCC3=O)O2)O1 (stereo not given in full),0.861
7,O=C(NN=C1C[C@@H](O)[C@@H](O)[C@@H]2[C@@H]3C(=O)N(Cc4ccc5c(c4)OCO5)C(=O)[C@@H]3CC[C@@H]12)OCc1ccccc1,0.057
8,CCN1C(=O)[C@H]2[C@H]3[C@H](O)[C@H](O)CC(=NOCC[C@@H]4C=C[C@H](OC(C)=O)[C@@H](COC(C)=O)O4)[C@@H]3CC[C@H]2C1=O,0.936
9,COC(=O)[C@H](C)NC(=O)CCC1CC(OC(=O)NCc2ccc3c(c2)OCO3)CC2(CCCC(COC(=O)NCCC(C)C)O2)O1 (stereo not given in full),0.87
10,CO[C@H]1COC(=O)CC=C[C@H](C)[C@H](OC)COC(=O)[C@@H](C)NC(=O)CC=C[C@@H]1C,-2.18
11,O=C1C=C[C@@H](O)[C@@H]2[C@@H]3C(=O)N(Cc4ccccc4)C(=O)[C@@H]3CC[C@@H]12,0.394
12,CCOC(=O)[C@H](Cc1ccccc1)NC(=O)CCC1CC(OC(=O)NCc2ccc3c(c2)OCO3)CC2(CCCC(COC(=O)NCCc3ccc(Cl)cc3)O2)O1 (stereo not given in full),0.755
13,COc1ccc(-c2cnnc(CCCn3ccnc3-c3ccccc3)n2)cc1,0.747
14,CCOC(=O)NN=C1C[C@@H](O)[C@@H](O)[C@@H]2[C@@H]3C(=O)N(c4ccc(F)cc4F)C(=O)[C@@H]3CC[C@H]12,0.233
15,C#CCCCON=C1C[C@@H](O)[C@@H](O)[C@@H]2[C@@H]3C(=O)N(CC)C(=O)[C@@H]3CC[C@H]12,0.636
16,C[C@H]1CC[C@@H](C(=O)O)N[C@@H]1c1ccc(C#Cc2ccccc2)cc1,0.918
17,COC(=O)[C@H](C)NC(=O)CCC1CC(OC(=O)NCc2cccc3ccccc23)CC2(CCCC(COC(=O)NCc3ccccc3)O2)O1 (stereo not given in full),0.893
18,CC(=O)OC[C@H]1O[C@H](CC=NOC[C@@H](O)[C@H]2O[C@@H]3OC(C)(C)O[C@@H]3[C@H]2O)C=C[C@@H]1OC(C)=O,0.727

# Reference: PubChem BioAssay
